Assay outcomes: PubChem BioAssay, National Center for Advancing Translational Sciences (NCATS)
An excerpt weighted towards active compounds, which were near 12% of everything screened.
HP1b chromo inh: HTS for Inhibitors of HP1-beta Chromodomain Interactions with Methylated Histone Tails | AlphaScreen HP1-beta / biotin-H3K9me3 peptide binding | AID 540317, 2011 | 390,000 tested, 0.56% active | Potency, µM (series often up to 114 µM), for inactives: at the top dose activity change, negative = inhibition, hits mostly inhibitors | Chromobox protein homolog 1 (Homo sapiens), P83916; note: nearly all actives have a fitted effect of over 70% in size
Target sequence (P83916 whole entry, looked up): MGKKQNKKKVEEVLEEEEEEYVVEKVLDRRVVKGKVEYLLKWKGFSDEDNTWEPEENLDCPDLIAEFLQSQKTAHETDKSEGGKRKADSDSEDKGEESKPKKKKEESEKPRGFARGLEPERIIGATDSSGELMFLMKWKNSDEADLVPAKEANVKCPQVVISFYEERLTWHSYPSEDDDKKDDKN
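Compound inhibition of the preformed complex between 50 nM HP1-beta and 50 nM biotinylated H3K9me3 peptide was read by AlphaScreen. Buffer was PBS pH 7.4 with 0.01% Tween-20. Incubations ran 30 min at room temperature, with 10 ug/mL donor/acceptor beads.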
Sfp PPTase inh: qHTS Assay for Inhibitors of Bacillus subtilis Sfp phosphopantetheinyl transferase (PPTase) | 310,000 tested, 3.5% active | Potency, µM, without a hit: largest response in the series, negative = inhibition, hits mostly inhibitors | 4'-phosphopantetheinyl transferase ffp (Bacillus subtilis), Q9F4F7 | AID 1490, 2009 | Biochemical Sfp PPTase activity, qHTS;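 note: the enzyme is Sfp with the accession as filed and its product quenches rhodamine fluorescence; 0% = enzyme reaction without inhibitor and -100% = no enzyme wells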
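After 15 min at room temperature with compound, 15 nM Sfp received 5 uM rhodamine-CoA plus 12.5 uM BHQ-2-ybbR (50 mM Hepes pH 7.6, 10 mM MgCl2). Rate came from the fluorescence difference over 30 min, ex 525/em 598 nm.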
L3MBTL1 inh: qHTS Assay for the Inhibitors of L3MBTL1; AID 485360, 2010; Potency, µM (titrated, usually from 57.1 µM), for the others: top-dose activity, negative = inhibition, usual class: inhibitors; 230,000 tested, 0.66% active; AlphaScreen L3MBTL1–H3K9me1 peptide binding; note: % is set by controls: 0 for no effect and ±100 for the full control effect; nearly all actives have a fitted effect of over 60% in size
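L3MBTL1 50 nM + b-AHA-H3(1-15)K9me1 75 nM, 30 min RT; compound added, 30 min RT; streptavidin donor/Ni-chelate acceptor beads 10 ug/mL each final, 30 min RT dark; AlphaScreen read.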
JMJD2A Tudor inh: qHTS Assay for Inhibitors of JMJD2A-Tudor Domain; Potency, µM (titrated, usually from 114 µM), without a hit: top-dose activity change, negative = inhibition, hits mostly inhibitors; AlphaScreen JMJD2A-Tudor / H3K4me3 peptide binding; Lysine-specific demethylase 4A (Homo sapiens), O75164; 390,000 tested, 4.4% active; note: % is set by controls: 0 for no effect and ±100 for the full control effect; nearly all actives have a fitted effect of over 50% in size
G9a block: qHTS Assay for Inhibitors of Histone Lysine Methyltransferase G9a; Histone-lysine N-methyltransferase EHMT2 (Homo sapiens), Q96KQ7; G9a H3K9 monomethylation, AlphaScreen, 2 h; Potency, µM (doses to about 102 µM), for inactives: top-dose activity, negative = inhibition, hits mostly inhibitors; 350,000 tested, 8.8% active; AID 504332, 2011; note: % is set by controls: 0 for no effect and ±100 for the full control effect; nearly all actives have a fitted effect of over 75% in size
Target sequence (Q96KQ7 913-1193 limits assumed): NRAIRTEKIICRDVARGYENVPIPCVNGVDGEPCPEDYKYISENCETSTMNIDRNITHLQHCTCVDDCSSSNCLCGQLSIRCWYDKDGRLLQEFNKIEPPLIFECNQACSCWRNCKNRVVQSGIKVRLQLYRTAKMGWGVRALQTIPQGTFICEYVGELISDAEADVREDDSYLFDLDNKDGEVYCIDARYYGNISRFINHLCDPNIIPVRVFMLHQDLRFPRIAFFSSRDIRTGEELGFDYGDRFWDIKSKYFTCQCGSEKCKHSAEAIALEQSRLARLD
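Compounds were preincubated with 20 nM G9a for 15 min, after which biotinylated H3K9 peptide (500 nM) and SAM (20 uM) started a 2 h room-temperature reaction. Monomethylated product was quantified by antibody-based AlphaScreen chemiluminescence.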
BAZ2B block: qHTS Assay for Inhibitors of BAZ2B. Bromodomain adjacent to zinc finger domain protein 2B (Homo sapiens), Q9UIF8. AlphaScreen BAZ2B-H3K14Ac peptide displacement. Potency, µM (top dose mostly 114 µM), without a hit: at the highest dose activity change, negative = inhibition, actives largely listed as inhibitors. 360,000 tested, 4.4% active; note: % is set by controls: 0 for no effect and ±100 for the full control effect; nearly all actives have a fitted effect of over 60% in size
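BAZ2B 50 nM plus b-H3(5-23)K14Ac 50 nM, PBS pH 7.4/0.01% Tween-20, 30 min RT; compound added (max 110 uM), 30 min RT; streptavidin donor/Ni-chelate acceptor beads 10 ug/mL final, 20 min dark; AlphaScreen read.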
The depositor's hits bear a star; [ ] = dose if it differs, or a comment. Calls come from the whole dose curve; as a rule, active = well fitted curve in the direction sought with a large enough effect; inconclusive = small, poorly fitted or top-dose-only effect, or another doubt; inactive = no such curve, though single readings can be large; an effect the other way counts as inactive or inconclusive. Potency is the fitted concentration of half-maximal effect.

How did CC(C)c1ccc(OCC(=O)NNC(=S)NC(=O)c2ccco2)c(Br)c1 do in these assays?
HP1b chromo inh: 1.6%; Sfp PPTase inh: 5.8%; JMJD2A Tudor inh: inconclusive; G9a block: 61.6%; BAZ2B block: 4.0%

How did Oc1nc(Nc2ccc(Cl)cc2Cl)sc1/C=C1\C=Nc2ccccc21 do in these assays?
HP1b chromo inh: inconclusive; Sfp PPTase inh: inconclusive; L3MBTL1 inh: -12.6%; JMJD2A Tudor inh: inconclusive; G9a block: 4.47µM*; BAZ2B block: inconclusive

What do the screens show for `CC(=O)c1cccc(NC(=O)/C(=C/c2ccco2)NC(=O)c2ccco2)c1`?
HP1b chromo inh: 16.0%; Sfp PPTase inh: 8.2%; JMJD2A Tudor inh: -18.5%; G9a block: 73.8%; BAZ2B block: 0.0%

How did CC1(C)Cc2nc3sc(C(=O)NCCCO)c(N)c3cc2CO1 do in these assays?
HP1b chromo inh: 51.3%; Sfp PPTase inh: 79.4µM*; L3MBTL1 inh: 8.6%; JMJD2A Tudor inh: -21.4%; BAZ2B block: -6.3%

How did Oc1ccc(/C=N/Nc2ccc(Cl)nn2)c(O)c1O do in these assays?
HP1b chromo inh: inconclusive; Sfp PPTase inh: 10µM*; JMJD2A Tudor inh: 11.2µM*; G9a block: inconclusive; BAZ2B block: 10µM*

Results for COc1cc(NC(=O)CN2CCC(C)CC2)c(C)cc1[N+](=O)[O-] ?
HP1b chromo inh: 14.9%; Sfp PPTase inh: 9.8%; L3MBTL1 inh: -3.3%; JMJD2A Tudor inh: -21.4%; G9a block: -13.0%; BAZ2B block: 0.0%

How did O=C(COC(=O)c1ccccc1Br)Nc1cc(S(=O)(=O)N2CCOCC2)ccc1N1CCCC1 do in these assays?
HP1b chromo inh: -1.2%; Sfp PPTase inh: -3.5%; L3MBTL1 inh: -20.6%; JMJD2A Tudor inh: -15.5%[57.1 µM]; G9a block: 14.1µM*; BAZ2B block: inconclusive

Results for COc1cc(C2Nc3ccccc3-c3nnc(SCc4ccc(C)cc4)nc3O2)cc(OC)c1O (stereo not given) ?
HP1b chromo inh: 13.3%; JMJD2A Tudor inh: inconclusive; G9a block: 7.08µM*; BAZ2B block: inconclusive

Results for Cc1cc(NC(=O)CCC(=O)N(c2ccccc2)C(C(=O)NC2CCCC2)c2ccccc2F)no1 (stereo not given) ?
HP1b chromo inh: 38.0%; Sfp PPTase inh: 6.6%; JMJD2A Tudor inh: 0.0%; G9a block: 3.5%; BAZ2B block: 1.2%

How did O=C(Cc1cccs1)NNC(=S)NCc1ccc(Cl)cc1 do in these assays?
HP1b chromo inh: 40.7%; Sfp PPTase inh: 15.0%; L3MBTL1 inh: -1.4%; JMJD2A Tudor inh: -11.3%; BAZ2B block: 0.5%

How did COc1cccc([C@H]2Oc3ccc(OC)cc3/C(=N\OC[C@@H](O)[C@@H]3O[C@@H]4OC(C)(C)O[C@@H]4[C@H]3O)[C@@H]2O)c1 do in these assays?
Sfp PPTase inh: 7.1%

Results for CC(C)n1cnc2c(NCc3ccccc3)cc(N[C@H](C)CO)cc21 ?
HP1b chromo inh: inconclusive; L3MBTL1 inh: inconclusive; JMJD2A Tudor inh: 56.2µM*

What do the screens show for `CCOc1ccc(NC(=O)CN(C)C(=O)c2ccccc2CCc2ccccc2)cc1OCC`?
HP1b chromo inh: 39.9%; L3MBTL1 inh: -6.0%; JMJD2A Tudor inh: -32.6%; G9a block: 56.2µM*; BAZ2B block: -3.1%

Results for Cc1ccc(NC(=O)CCNCc2ccco2)cc1S(=O)(=O)N(C)C ?
HP1b chromo inh: inconclusive; Sfp PPTase inh: 9.0%; L3MBTL1 inh: -6.2%; JMJD2A Tudor inh: 1.78µM*; G9a block: 8.91µM*; BAZ2B block: 50.1µM*

How did COc1ccc(NC(=O)CCSc2nc(-c3ccco3)cc(C(F)(F)F)n2)cc1 do in these assays?
HP1b chromo inh: 27.2%; JMJD2A Tudor inh: -10.3%; G9a block: -3.7%[59 µM]; BAZ2B block: 0.3%

Results for COCCOC(=O)c1c(NC(=O)CSc2cccc[n+]2[O-])sc(C(N)=O)c1C ?
HP1b chromo inh: 32.1%; Sfp PPTase inh: 11.4%; L3MBTL1 inh: 17.9%; JMJD2A Tudor inh: -16.7%; G9a block: 2.51µM*; BAZ2B block: inconclusive

Results for CCc1c(C)sc(NC(=O)CN2CCN(C(=O)c3ccco3)CC2)c1C(=O)OC ?
HP1b chromo inh: -13.8%; Sfp PPTase inh: -10.3%; JMJD2A Tudor inh: inconclusive; G9a block: 79.4µM*; BAZ2B block: inconclusive

What do the screens show for `CC1C(=O)NN=C1C(=O)N/N=C\C(Br)=C\c1ccccc1` (stereo not given)?
HP1b chromo inh: 2.7%; Sfp PPTase inh: 50.1µM*; L3MBTL1 inh: 28.3%; JMJD2A Tudor inh: -13.9%; G9a block: -5.5%; BAZ2B block: -19.3%

Results for N#Cc1cccc(S(=O)(=O)NNC(=O)C23CC4CC(CC(C4)C2)C3)c1 ?
HP1b chromo inh: 38.9%; L3MBTL1 inh: 4.8%; JMJD2A Tudor inh: -2.1%

Results for CCCC(=O)Nc1nc(C)c(-c2csc(Nc3ccccc3OC)n2)s1 ?
HP1b chromo inh: -11.4%; Sfp PPTase inh: -26.6%; L3MBTL1 inh: -2.0%; JMJD2A Tudor inh: inconclusive; G9a block: inconclusive; BAZ2B block: inconclusive

Results for Cn1nnnc1Sc1ncnc2scc(-c3ccc(C(=O)OC(C)(C)C)cc3)c12 ?
JMJD2A Tudor inh: -26.0%

Results for CCOc1cc2[nH]c(=S)n(Cc3ccc(C(=O)NCC(OC)OC)cc3)c(=O)c2cc1OCC ?
HP1b chromo inh: 55.0%; Sfp PPTase inh: 5.9%; L3MBTL1 inh: -3.2%; JMJD2A Tudor inh: 10.5%; G9a block: -10.5%; BAZ2B block: 1.3%

What do the screens show for `CCOCCOc1cc(NCc2ccccc2)c2ncn(C(C)C)c2c1`?
HP1b chromo inh: 14.1µM*; JMJD2A Tudor inh: 10µM*

What do the screens show for `O=C(NN=Cc1cc(=O)[nH]c(=O)[nH]1)c1ccncc1`?
HP1b chromo inh: 68.6%; JMJD2A Tudor inh: inconclusive

Results for O=c1cc(CN2CCc3ccccc32)nc2sccn12 ?
HP1b chromo inh: inconclusive; Sfp PPTase inh: -7.0%; JMJD2A Tudor inh: 17.8µM*; G9a block: 31.6µM*; BAZ2B block: -4.6%
